# In the library only some 2.2% were active in any assay of this set; here they are far more common.
# LDHA inh: qHTS assay for inhibitors of human lactate dehydrogenase | activity change, % (values are at about 110 or 230 µM) | purified LDHA, NADH/diaphorase-resazurin fluorescence; stronger effect = lower value | 480,000 tested, 0.15% active | L-lactate dehydrogenase A chain (Homo sapiens), P00338 | AID 1347041, 2019; in the data active means activity change below about -30%; inconclusive means mostly about -25% to -30%;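 further: plate controls were DMSO wells for no effect and wells without enzyme for full effect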
#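 Remaining NADH was detected by diaphorase (0.133 mg/mL) converting 37 µM resazurin to fluorescent resorufin, read at 0 and 20 minutes. The preceding 5-minute room-temperature reaction used 2 nM LDHA, 0.2 mM sodium pyruvate and 0.06 mM NADH at pH 7.4.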
# S2 tox: Viability Counterscreen for Primary qHTS for Inhibitors of ATXN expression | Potency, µM (titrated, usually from 56.7 µM), hits mostly cytotoxic | S2 cells (HEK-293 line with an ATXN2-luciferase reporter) viability, CellTiter-Fluor protease fluorescence, 24 h | AID 651635, 2014 | 400,000 tested, 0.49% active; further: potency means the concentration at half of the fitted maximal effect; nearly all actives have a fitted effect of over 40% in size
# TGFb inhibitor: qHTS for Inhibitors of TGF-b. Potency, µM (titrated, usually from 46.1 µM), for inactives: at the highest dose activity, negative = inhibition, hits mostly inhibitors. 410,000 tested, 1.2% active. HepG2 CAGA-GFP TGF-b/SMAD3 reporter, GFP fluorescence, 18 h; TGF-beta stimulated, 500 pg/mL final; further: potency means the concentration at half of the fitted maximal effect; on the % scale 0 is the no-effect control and ±100 the full control effect; nearly all actives have a fitted effect of over 65% in size
#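 TGF-beta reporter screen: HEPG2 CAGA-GFP, 1% FBS, 500 pg/mL TGF-beta final, 18 h; per-cell GFP summed per well; curves fitted and categorized by class.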
# IDH1 R132H inh: qHTS for Inhibitors of mutant isocitrate dehydrogenase 1 (IDH1): qHTS. IDH1-R132H enzyme, NADPH consumption, diaphorase/resazurin fluorescence. 390,000 tested, 0.093% active. Potency, µM (highest dose often 76.6 µM), for inactives: at the highest dose activity change, negative = inhibition, actives largely listed as inhibitors; further: potency means the concentration at half of the fitted maximal effect; on the % scale 0 is the no-effect control and ±100 the full control effect; nearly all actives have a fitted effect of over 65% in size
# Target sequence (O75874 whole entry R132H, stated change not applied): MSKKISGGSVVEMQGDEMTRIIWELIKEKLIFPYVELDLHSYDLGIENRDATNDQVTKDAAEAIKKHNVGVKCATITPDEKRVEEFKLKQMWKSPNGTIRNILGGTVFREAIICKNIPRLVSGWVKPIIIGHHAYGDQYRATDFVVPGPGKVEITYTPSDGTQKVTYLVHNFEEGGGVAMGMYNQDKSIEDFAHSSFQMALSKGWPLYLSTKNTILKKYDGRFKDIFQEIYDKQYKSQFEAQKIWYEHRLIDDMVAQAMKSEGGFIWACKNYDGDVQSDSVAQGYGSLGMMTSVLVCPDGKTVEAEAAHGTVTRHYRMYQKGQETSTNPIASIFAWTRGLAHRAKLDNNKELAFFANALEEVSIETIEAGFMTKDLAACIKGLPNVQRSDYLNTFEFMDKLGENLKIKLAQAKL
#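 IDH1-R132H (0.5 ug/mL dispensed) in pH 7.5 Tris buffer was preincubated 30 min with compound, then given a substrate mix of 0.016 mM NADPH and 2 mM alpha-KG for 80 min at room temperature; remaining NADPH was read by diaphorase/resazurin fluorescence.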
# HepG2 tox: qHTS for Inhibitors of TGF-b: Cytotox Counterscreen. HepG2 CAGA-GFP viability, ATP luminescence, 18 h. Potency, µM (titrated, usually from 46.1 µM), for inactives: at the top dose activity change, negative = cytotoxicity, actives largely listed as cytotoxic. 410,000 tested, 0.76% active; further: potency means the concentration at half of the fitted maximal effect
#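 CellTiter-Glo luminescence gave cytotoxicity after 18 hours at 37 degrees C. The cells were HepG2 CAGA-GFP in 1% FBS DMEM, stimulated with 500 pg/mL TGF-beta after compound addition. %Activity was normalised to no-cell wells (complete cell-killing) and DMSO (no toxicity), and curves were fitted and classified.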
# ATXN2 expr inh: Primary qHTS for Inhibitors of ATXN expression; HEK-293 ATXN2-luciferase reporter, luminescence, 24 h; Potency, µM (series often up to 57 µM), inactives show top-dose activity change, negative = inhibition, hits mostly inhibitors; 360,000 tested, 0.72% active; AID 1745845, 2022; further: potency means the concentration at half of the fitted maximal effect; on the % scale 0 is the no-effect control and ±100 the full control effect; nearly all actives have a fitted effect of over 55% in size
#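 ATXN2-luciferase reporter cells (luciferase flanked by upstream and downstream ATXN2 gene portions) were treated 24 h at 37 °C with compounds at up to 57 uM. SteadyGlo luminescence gave expression; GF-AFC fluorescence gave viability.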
# Starred values were filed as active, the others as inactive; i = inactive; ? = inconclusive; . = no result shown; ! = repeats disagree. Unless noted, the call rests on the fitted dose curve; in most records, active means well fitted curve in the direction sought with a large enough effect; inconclusive means small, poorly fitted or top-dose-only effect, or another doubt; inactive means no such curve, though single readings can be large; an effect the other way counts as inactive or inconclusive.
SMILES,LDHA inh,S2 tox,TGFb inhibitor,IDH1 R132H inh,HepG2 tox,ATXN2 expr inh
C/C(=N/NS(=O)(=O)c1ccc(C)cc1C)c1c[nH]c2ccccc12,-2,i,18µM*,12%,-25%,-18%
OC(c1ccccc1)(c1ccccc1)C1CCN(CCCOc2ccc3c(c2)CCCC3)CC1,7,25µM*,.,.,.,18µM*
COc1ccc(C2c3c(ncn(CCN4CCOCC4)c3=N)Oc3ccc4ccccc4c32)cc1OC (centres undefined),-5,.,?,5%,14µM*,?
Nc1ccc(-c2cnc(N)c(C(=O)c3cccnc3)n2)cn1,0,?,7.9µM*,-9%,-19%,?
COc1ccccc1CNS(=O)(=O)c1ccc2c(c1)CC(C)N2C(=O)C1CC1 (centres undefined),-4,?,?,1%,-73%,.
COc1cc(/C=C2\CC(C(C)(C)C)C/C(=C\c3cc(OC)c(OC)c(OC)c3)C2=O)cc(OC)c1OC (centres undefined),-1,?,11µM*,2%,-71%,?
CC(C)C[C@H]1CNC(=S)N1C[C@H]1CCCN1C[C@H](Cc1ccc(O)cc1)N1C[C@H](Cc2ccc(O)cc2)N(CC2CCCCCC2)C1=S,-16,13µM*,?,.,13µM*,18µM*
COc1ccc(-c2cccc(NC(=O)c3ccco3)c2)nn1,-3,i,12%,5%,0%,-6%
Cc1c(C)c2cccnc2c2ncccc12,6,?,10µM*,-20%,-35%,?
Cc1cccc(CN2CCC(C(=O)Nc3cccc(-c4cccc(F)c4)c3)CC2)n1,-8,i,?,0%,-38%,?
Cc1cc(C)c(NS(=O)(=O)c2cc(-c3onc(C)c3C)ccc2C)c(C)c1,-5,.,-10%,-11%,13%,.
COc1cccc(CN2c3ccc(Br)cc3C(=O)CS2(=O)=O)c1,0,i,7.9µM*,11%,1%,-1%
CCn1c(SCC(=O)Nc2ccc(C(C)=O)cc2)nc2nc3c(cc2c1=O)CCCC3,-3,28µM*,3%,4%,-19%,?
COc1ccc(NC(=O)Cn2ncc3c2-c2ccccc2OC3)cc1Cl,-11,i,?,-1%,-7%,-6%
Cc1ccc(OCc2ccc(-c3nc(C#N)c(NCc4cccnc4)o3)o2)cc1,-3,?,-27%,-4%,-24%,?
Cc1ccccc1NC(=S)NCc1ccc2c(c1)cc(C)n2C,-7,?,11µM*,-4%,-53%,?
CCCCC[n+]1ccn(C2=C([O-])c3ccccc3C(=O)/C2=N\S(=O)(=O)c2ccc(Cl)cc2)c1,13,i,3.2µM*,8%,3.5µM*,-24%
CN(C)CCNC(=O)C1CCN(Cc2cc3ccccc3n2Cc2ccccc2)CC1,-4,.,?,-6%,11µM*,22µM*
Cc1cc(C)c2cc(C(=O)N3CCC(N4CCCCC4)CC3)[nH]c2c1,0,i,11%,2%,-7%,-13%
CCOc1ccc(-n2c(=O)c3c4c(sc3n(CC(=O)NCc3ccco3)c2=O)CCC4)cc1,-6,i,11%,1%,6%,-11%
COc1cc(-c2[nH]ncc2CN2CCc3sccc3C2)cc(OC)c1OC,-6,?,?,4%,-37%,.
COc1ccccc1C1c2ccc3ccccc3c2Oc2ncn(CCCO)c(=N)c21 (centres undefined),-3,20µM*,0%,-3%,-32%,-30%
C/C(=N\NC(=O)C1CCCCC1)c1ccc(C)s1,0,.,.,.,.,.
COc1cnc(-c2ccccn2)nc1Sc1ccccc1,2,i,-19%,-3%,-9%,-20%
CCOc1ccc(NC(=O)CSC2=C(C#N)C(c3ccccc3Cl)C(C(C)=O)=C(C)N2)cc1 (centres undefined),5,.,.,.,.,.
SMILES,LDHA inh,S2 tox,TGFb inhibitor,IDH1 R132H inh,HepG2 tox,ATXN2 expr inh
CC(C)CCn1c(N)c(S(=O)(=O)c2cccs2)c2nc3ccccc3nc21,16,?,16µM*,-7%,-34%,18µM*
O=C(NC1CCCCC1)c1ccc([N+](=O)[O-])o1,-1,i,?,-3%,-18%,9%
COc1cc2c(=O)n(Cc3ccco3)c(=O)n(CC(=O)c3ccc(Br)cc3)c2cc1OC,-4,i,?,5%,-5%,-15%
CO[C@H]1C=CC=C(C)C(=O)NC2=CC(=O)C(NCCN(C)C)=C(C[C@@H](C)C[C@H](OC)[C@@H](O)[C@@H](C)C=C(C)[C@@H]1OC(N)=O)C2=O,.,.,.,.,.,0.077µM*
NC(Cc1ccc(Cl)cc1)c1csc(NC(=O)NCCc2ccccc2)n1 (centres undefined),-11,28µM*,?,.,-111%,?
CCOc1cc(/C=N/N=C(\N)c2nonc2N)cc(Br)c1OCc1cccc2ccccc12,-8,?,?,-2%,11µM*,?
Cc1ccc(CNC(=O)c2cccn2-c2nnc(N3CCCCC3)s2)cc1,2,.,7.9µM*,0%,-39%,.
COc1ccc([C@H]2C[C@H](O)[C@@H](n3cc(C4CC4)nn3)CN2Cc2cccs2)cc1,-4,i,11%,-2%,-1%,9%
CCn1c(=O)n(CC)c2cc(NC(=O)c3ccccc3Cl)ccc21,-2,i,2%,-3%,-8%,.
FC(F)(F)c1nc(-c2cccs2)ncc1-c1nnnn1-c1ccc(Cl)cc1,-5,?,-10%,6%,-28%,22µM*
COc1cccc(C(C)(O)c2nc(-c3cc4ccccc4o3)cs2)c1 (centres undefined),-6,i,8.9µM*,.,-80%,4%
COc1ccc(CNC(=O)C2CCCN(S(=O)(=O)c3ccc4c(c3)CCCN4C(C)=O)C2)cc1 (centres undefined),2,i,-14%,0%,-21%,0%
CC1(C(=O)Nc2cccc3cccnc23)CCN1Cc1cccc2c1OCO2 (centres undefined),-2,14µM*,?,.,-49%,6.3µM*
COc1ccc(C2c3c(-c4ccc(F)cc4)n[nH]c3C(=O)N2c2ccccc2)cc1OC (centres undefined),-2,?,-3%,3%,1%,-10%
Cc1c(C(=O)O)c(O)cc2c1C(=O)c1c(O)c([C@H]3O[C@H](CO)[C@@H](O)[C@H](O)[C@H]3O)c(O)c(O)c1C2=O,15,.,3%,.,3%,.

# Bioassay records: PubChem, National Center for Advancing Translational Sciences (NCATS)
